Test results taken from PubChem BioAssay (EPA / NIEHS).
Active and inactive are the calls of the source. How the source made its calls: active means hit-call score of the fitted dose curve at least 0.9, where 1 is the maximum; inactive means score below 0.9.

Assays:
[1] = ATG_GLI_CIS: Attagene CIS-FACTORIAL HepG2 Assay for human Zinc Finger Protein GLI1 (AID 2282945); details: HepG2, Attagene cis-factorial reporter mRNA, GLI element; actives raise or lower the signal
In short: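 Transiently transfected HepG2 cells report endogenous transcription factor activity via cis-element-driven reporter units. After 24 h compound exposure, reporter mRNA was measured by RT-PCR with capillary electrophoresis; bidirectional fitting against DMSO baseline.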

[2] = ATG_GRE_CIS: Attagene CIS-FACTORIAL HepG2 Assay for human Glucocorticoid Response Elements (GRE) (AID 2282947); details: HepG2 GRE cis-reporter, Attagene multiplex mRNA; actives raise or lower the signal
In short: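 Endogenous transcription factor activity is read through cis-element reporter constructs transiently transfected into HepG2 cells. After 24 h treatment, labelled RT-PCR products are resolved by capillary electrophoresis; DMSO sets baseline for bidirectional curve fitting.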

[3] = ATG_ISRE_CIS: Attagene CIS-FACTORIAL HepG2 Assay for human Interferon Regulatory Factor 1 (IRF1) binding to an Interferon-Stimulated Response Element (ISRE) (AID 2282948); details: HepG2 ISRE cis-reporter (Attagene), mRNA transcription readout; actives raise or lower the signal
In short: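 Cell-based cis-reporter assay; HepG2; 24 h exposure; reporter mRNA by RT-PCR plus capillary electrophoresis fluorescence; activity in either direction scored relative to DMSO.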

[4] = ATG_M_32_CIS: Attagene CIS-FACTORIAL HepG2 Assay for M32 Transcription Factor (Internal Marker) (AID 2282949); details: HepG2 Attagene cis-factorial M32 reporter, mRNA; actives raise or lower the signal;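 further: background control marker of the multiplexed CIS panel rather than a real target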
In short: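 Internal background marker read-out: RT-PCR/capillary electrophoresis fluorescence of reporter transcripts from transiently transfected HepG2 cells after 24 h chemical exposure. Activity fitted bidirectionally relative to DMSO negative control.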

[5] = ATG_M_06_CIS: Attagene CIS-FACTORIAL HepG2 Assay for M06 Transcription Factor (Internal Marker) (AID 2282950); details: HepG2 Attagene CIS-FACTORIAL M06 internal marker reporter; actives raise or lower the signal
In short: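 Steps: transfect HepG2 with multiplexed cis-element reporter constructs; dose chemical 24 h; extract RNA with DNase treatment; reverse-transcribe, PCR-amplify, 6-FAM label, HpaI digest; separate fragments by capillary electrophoresis. Activity fitted both directions versus DMSO.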

[6] = target: Hypoxia-inducible factor 1-alpha (Homo sapiens) (UniProt Q16665); experiment: ATG_HIF1a_CIS: Attagene CIS-FACTORIAL HepG2 Assay for human Hypoxia Inducible Factor 1 (HIF1A) (AID 2282951); details: HepG2 Attagene cis-factorial HIF1a reporter transcription; actives raise or lower the signal
In short: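 In this multiplexed cell assay, HepG2 cells bearing transfected cis reporters are dosed for 24 h and reporter mRNA is read by RT-PCR plus capillary electrophoresis; signal increases and decreases are both scored against DMSO.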

[7] = target: Hepatocyte nuclear factor 6 (Homo sapiens) (UniProt Q9UBC0); experiment: ATG_HNF6_CIS: Attagene CIS-FACTORIAL HepG2 Assay for human Hepatocyte Nuclear Factor 6 (HNF6) (AID 2282952); details: HepG2 Attagene cis-factorial HNF6 reporter transcription; actives raise or lower the signal
In short: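 Reporter mRNA induction or loss in HepG2 after 24 h exposure; transient cis-MRTU transfection; fragments quantified by capillary electrophoresis; bidirectional analysis, DMSO as negative control.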

[8] = target: Heat shock factor protein 1 (Homo sapiens) (UniProt Q00613); experiment: ATG_HSE_CIS: Attagene CIS-FACTORIAL HepG2 Assay for human Heat Shock Transcription Factor 1 (HSE) (AID 2282953); details: HepG2 HSE cis-reporter, Attagene RNA transcription; actives raise or lower the signal
In short: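 Cells were transfected with cis-element-driven reporter constructs, dosed for 24 h, then total RNA was reverse-transcribed and reporter cDNA amplified, FAM-labelled and digested with HpaI. Fragments were resolved by capillary electrophoresis; gain or loss was fitted against DMSO.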

[9] = ATG_MRE_CIS: Attagene CIS-FACTORIAL HepG2 Assay for human Metal Responsive Element (MRE) (AID 2282954); details: HepG2 MRE cis-reporter transcription, Attagene multiplex; actives raise or lower the signal
In short: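 Fluorescent reporter fragments separated by capillary electrophoresis give mRNA induction for the MRE unit after 24 h treatment of transfected HepG2 cells. Endogenous transcription-factor activity is read; DMSO serves as negative control and baseline.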

[10] = ATG_RORE_CIS: Attagene CIS-FACTORIAL HepG2 Assay for human RAR-related Orphan Receptor Element (RORE) (AID 2282959); details: HepG2 Attagene cis-factorial RORE reporter, mRNA; actives raise or lower the signal
In short: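 Fluorescence intensity of reporter-specific cDNA fragments, separated by capillary electrophoresis, gives the signal. Source: HepG2 liver cells transiently transfected with cis-element reporters and exposed 24 h; DMSO-normalized bidirectional fit.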

[11] = target: Transcription factor Sp1 (Homo sapiens) (UniProt P08047); experiment: ATG_Sp1_CIS: Attagene CIS-FACTORIAL HepG2 Assay for human Specificity Protein 1 (Sp1) (AID 2282961); details: HepG2 Sp1 cis-reporter transcription, actives raise or lower the signal
In short: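 Sp1-driven reporter mRNA, read as capillary electrophoresis fluorescence after RT-PCR, in transiently transfected HepG2 cells dosed for 24 h; signal change in either direction relative to DMSO.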

[12] = ATG_SREBP_CIS: Attagene CIS-FACTORIAL HepG2 Assay for human Sterol Regulatory Element Binding (SREBP) (AID 2282962); details: HepG2 Attagene cis-factorial SREBP reporter, mRNA; actives raise or lower the signal
In short: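 mRNA induction of transfected cis-promoter reporters in HepG2 cells, 24 h post-dose. Detection: RT-PCR with 6-FAM-labelled products, HpaI digest, capillary electrophoresis. DMSO served as negative control and baseline.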

[13] = target: Signal transducer and activator of transcription 3 (Homo sapiens) (UniProt P40763); experiment: ATG_STAT3_CIS: Attagene CIS-FACTORIAL HepG2 Assay for human Signal Transducer and Activator of Transcription 3 (STAT3) (AID 2282963); details: HepG2, Attagene cis-factorial STAT3 reporter transcription; actives raise or lower the signal
In short: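 Values derive from bidirectional fits relative to DMSO of reporter mRNA levels, measured by RT-PCR with capillary electrophoresis, in HepG2 cells carrying transiently transfected cis-regulated reporter units and exposed 24 h.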

[14] = ATG_TA_CIS: Attagene CIS-FACTORIAL HepG2 Assay for human TA Basal Promoter (AID 2282964); details: HepG2 Attagene CIS-factorial TA basal promoter reporter; actives raise or lower the signal
In short: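 Steps: transfect HepG2 with MRTUs; dose 24 h; isolate RNA, DNase-treat, reverse-transcribe; PCR and FAM-label reporter cDNA; digest with HpaI 2h at 37 C; run capillary electrophoresis. Activity fitted both directions against DMSO.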

[15] = target: Paired box protein Pax-6 (Homo sapiens) (UniProt P26367); experiment: ATG_Pax6_CIS: Attagene CIS-FACTORIAL HepG2 Assay for human Paired Box 6 (PAX6) (AID 2282956); details: HepG2 CIS-FACTORIAL PAX6 reporter transcription, RNA readout; actives raise or lower the signal
In short: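 Multiplexed cis-reporter HepG2 system; 24 h treatment; reporter mRNA read by RT-PCR/CE fluorescence; bidirectional fit vs DMSO.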

[16] = ATG_Sox_CIS: Attagene CIS-FACTORIAL HepG2 Assay for human SRY-box transcription factor (SOX) (AID 2282960); details: HepG2 Attagene cis-factorial SOX reporter, mRNA; actives raise or lower the signal
In short: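 After 24 h of chemical treatment, transfected HepG2 reporter cells are lysed for total RNA. Transcript levels come from RT-PCR with labelled primer extension and capillary electrophoresis, analysed bidirectionally versus DMSO.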

[17] = ATG_PXRE_CIS: Attagene CIS-FACTORIAL HepG2 Assay for human Pregnane X Receptor Element (PXRE) (AID 2282957); details: HepG2 Attagene CIS-FACTORIAL PXRE reporter, mRNA; actives raise or lower the signal
In short: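 Transiently transfected HepG2 cells were dosed and incubated for 24 h. RNA was then isolated, DNase-treated, reverse-transcribed and reporter sequences amplified. Labeled, HpaI-digested fragments were quantified by capillary electrophoresis against DMSO.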

Sequence of Transcription factor Sp1 (Homo sapiens) (P08047 whole entry, looked up): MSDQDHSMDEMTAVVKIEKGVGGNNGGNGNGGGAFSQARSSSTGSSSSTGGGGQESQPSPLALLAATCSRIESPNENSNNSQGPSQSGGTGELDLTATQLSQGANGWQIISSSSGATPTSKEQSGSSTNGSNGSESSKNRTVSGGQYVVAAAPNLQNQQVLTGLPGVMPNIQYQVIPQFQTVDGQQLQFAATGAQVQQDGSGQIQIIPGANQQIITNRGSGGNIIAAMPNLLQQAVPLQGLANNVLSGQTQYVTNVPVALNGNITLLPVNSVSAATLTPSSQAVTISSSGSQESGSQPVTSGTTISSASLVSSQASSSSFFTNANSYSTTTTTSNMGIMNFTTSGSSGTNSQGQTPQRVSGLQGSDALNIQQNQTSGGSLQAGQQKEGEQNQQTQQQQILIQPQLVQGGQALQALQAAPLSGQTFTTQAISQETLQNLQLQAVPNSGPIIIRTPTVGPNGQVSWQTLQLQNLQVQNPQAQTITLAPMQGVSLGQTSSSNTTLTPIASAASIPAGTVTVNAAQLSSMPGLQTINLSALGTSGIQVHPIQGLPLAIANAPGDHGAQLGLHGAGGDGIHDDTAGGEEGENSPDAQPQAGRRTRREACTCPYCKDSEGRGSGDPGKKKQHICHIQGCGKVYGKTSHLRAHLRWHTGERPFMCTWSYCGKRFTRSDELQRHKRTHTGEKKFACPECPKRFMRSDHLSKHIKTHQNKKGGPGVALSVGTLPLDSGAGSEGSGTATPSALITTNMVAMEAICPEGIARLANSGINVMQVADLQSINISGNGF
Sequence of Hepatocyte nuclear factor 6 (Homo sapiens) (Q9UBC0 whole entry, looked up, the tested form may be a part): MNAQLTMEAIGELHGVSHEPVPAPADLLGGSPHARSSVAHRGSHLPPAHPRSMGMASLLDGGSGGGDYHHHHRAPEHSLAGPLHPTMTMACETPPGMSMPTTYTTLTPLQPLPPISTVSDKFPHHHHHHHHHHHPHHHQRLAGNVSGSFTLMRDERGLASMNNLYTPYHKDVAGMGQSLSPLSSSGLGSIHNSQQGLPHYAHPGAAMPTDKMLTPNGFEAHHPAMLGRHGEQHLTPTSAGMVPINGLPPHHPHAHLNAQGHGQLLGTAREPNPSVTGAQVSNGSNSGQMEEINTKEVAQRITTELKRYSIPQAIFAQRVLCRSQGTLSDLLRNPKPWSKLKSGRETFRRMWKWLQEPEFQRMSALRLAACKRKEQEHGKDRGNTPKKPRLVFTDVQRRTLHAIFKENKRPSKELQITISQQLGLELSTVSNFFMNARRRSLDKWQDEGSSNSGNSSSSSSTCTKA
Sequence of Hypoxia-inducible factor 1-alpha (Homo sapiens) (Q16665 whole entry, looked up): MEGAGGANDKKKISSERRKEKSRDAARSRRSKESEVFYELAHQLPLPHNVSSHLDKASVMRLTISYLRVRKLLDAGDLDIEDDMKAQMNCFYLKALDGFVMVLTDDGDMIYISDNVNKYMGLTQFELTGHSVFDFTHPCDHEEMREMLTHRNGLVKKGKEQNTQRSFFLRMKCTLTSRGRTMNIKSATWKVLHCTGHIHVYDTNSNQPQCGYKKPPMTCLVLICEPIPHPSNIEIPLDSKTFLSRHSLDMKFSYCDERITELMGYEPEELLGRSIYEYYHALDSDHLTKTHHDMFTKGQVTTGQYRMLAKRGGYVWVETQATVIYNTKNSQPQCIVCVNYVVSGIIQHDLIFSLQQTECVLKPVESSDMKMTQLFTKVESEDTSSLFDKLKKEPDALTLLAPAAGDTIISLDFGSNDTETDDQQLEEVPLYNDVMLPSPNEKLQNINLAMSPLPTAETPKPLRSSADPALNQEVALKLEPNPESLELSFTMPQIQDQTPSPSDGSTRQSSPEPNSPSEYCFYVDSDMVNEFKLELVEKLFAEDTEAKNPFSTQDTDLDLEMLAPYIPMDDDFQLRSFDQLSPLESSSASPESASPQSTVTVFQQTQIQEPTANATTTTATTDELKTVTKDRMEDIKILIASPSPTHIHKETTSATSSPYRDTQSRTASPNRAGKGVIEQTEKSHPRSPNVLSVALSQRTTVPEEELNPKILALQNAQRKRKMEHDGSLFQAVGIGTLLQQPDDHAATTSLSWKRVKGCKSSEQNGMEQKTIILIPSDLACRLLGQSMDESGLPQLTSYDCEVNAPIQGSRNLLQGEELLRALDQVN
Sequence of Signal transducer and activator of transcription 3 (Homo sapiens) (P40763 whole entry, looked up): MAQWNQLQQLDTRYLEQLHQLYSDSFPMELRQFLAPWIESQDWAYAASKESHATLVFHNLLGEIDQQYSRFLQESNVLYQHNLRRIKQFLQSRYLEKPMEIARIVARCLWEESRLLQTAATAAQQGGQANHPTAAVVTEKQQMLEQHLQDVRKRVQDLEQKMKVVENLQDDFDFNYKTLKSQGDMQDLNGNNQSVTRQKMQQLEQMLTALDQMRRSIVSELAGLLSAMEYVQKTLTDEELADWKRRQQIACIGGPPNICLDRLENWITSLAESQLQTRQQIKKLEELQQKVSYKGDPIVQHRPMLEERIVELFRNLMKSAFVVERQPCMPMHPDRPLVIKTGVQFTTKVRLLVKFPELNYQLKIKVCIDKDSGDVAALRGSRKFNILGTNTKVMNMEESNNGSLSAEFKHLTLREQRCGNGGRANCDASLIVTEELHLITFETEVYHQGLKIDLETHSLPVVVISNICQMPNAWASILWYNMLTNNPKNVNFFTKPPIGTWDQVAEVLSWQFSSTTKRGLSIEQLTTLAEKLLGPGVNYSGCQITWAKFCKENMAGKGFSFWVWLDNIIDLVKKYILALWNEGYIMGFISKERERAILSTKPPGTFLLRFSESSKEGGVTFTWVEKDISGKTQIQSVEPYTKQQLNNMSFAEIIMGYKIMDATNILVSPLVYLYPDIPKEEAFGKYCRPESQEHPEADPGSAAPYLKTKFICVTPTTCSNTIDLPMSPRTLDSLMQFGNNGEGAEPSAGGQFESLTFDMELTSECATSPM
Sequence of Heat shock factor protein 1 (Homo sapiens) (Q00613 whole entry, looked up, the tested form may be a part): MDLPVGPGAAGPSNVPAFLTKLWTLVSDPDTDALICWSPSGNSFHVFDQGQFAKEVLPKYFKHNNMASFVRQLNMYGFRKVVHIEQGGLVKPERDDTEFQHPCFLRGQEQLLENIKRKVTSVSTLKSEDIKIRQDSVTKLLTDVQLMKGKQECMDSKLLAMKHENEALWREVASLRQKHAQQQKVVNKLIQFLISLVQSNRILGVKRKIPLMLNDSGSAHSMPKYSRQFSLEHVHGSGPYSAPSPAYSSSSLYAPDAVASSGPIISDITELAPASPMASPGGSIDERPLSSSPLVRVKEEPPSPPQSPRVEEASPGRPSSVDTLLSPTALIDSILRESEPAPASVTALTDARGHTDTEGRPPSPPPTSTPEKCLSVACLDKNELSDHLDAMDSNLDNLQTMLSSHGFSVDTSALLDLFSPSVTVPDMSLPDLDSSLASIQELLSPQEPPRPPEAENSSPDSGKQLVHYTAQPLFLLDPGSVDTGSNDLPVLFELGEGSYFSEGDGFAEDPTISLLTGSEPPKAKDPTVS
Sequence of Paired box protein Pax-6 (Homo sapiens) (P26367 whole entry, looked up): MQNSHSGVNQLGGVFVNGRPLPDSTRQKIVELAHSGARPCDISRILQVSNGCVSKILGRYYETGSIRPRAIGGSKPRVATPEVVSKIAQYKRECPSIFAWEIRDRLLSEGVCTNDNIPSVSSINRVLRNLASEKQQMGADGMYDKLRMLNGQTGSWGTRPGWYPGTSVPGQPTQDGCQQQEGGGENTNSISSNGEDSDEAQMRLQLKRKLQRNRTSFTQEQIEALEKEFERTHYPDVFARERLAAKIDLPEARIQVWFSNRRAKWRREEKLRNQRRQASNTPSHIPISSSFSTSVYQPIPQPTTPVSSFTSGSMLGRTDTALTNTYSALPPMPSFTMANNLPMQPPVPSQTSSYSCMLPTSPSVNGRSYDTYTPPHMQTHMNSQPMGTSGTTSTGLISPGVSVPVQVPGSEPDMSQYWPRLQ

CC(CC(C)C)=NO
outcome [1]: inactive | outcome [2]: inactive | outcome [3]: inactive | outcome [4]: inactive | outcome [5]: inactive | outcome [6]: inactive | outcome [7]: inactive | outcome [8]: inactive | outcome [9]: inactive | outcome [10]: inactive | outcome [11]: inactive | outcome [12]: inactive | outcome [13]: inactive | outcome [14]: inactive

CC(C)CCOCc1ccccc1
outcome [1]: inactive | outcome [2]: inactive | outcome [3]: inactive | outcome [4]: inactive | outcome [5]: inactive | outcome [6]: inactive | outcome [7]: inactive | outcome [8]: inactive | outcome [9]: inactive | outcome [15]: inactive | outcome [10]: inactive | outcome [16]: inactive | outcome [11]: inactive | outcome [12]: inactive | outcome [14]: inactive

CCCCCCCCCCCC(=O)OCC
outcome [1]: inactive | outcome [2]: inactive | outcome [3]: inactive | outcome [4]: inactive | outcome [5]: inactive | outcome [6]: inactive | outcome [7]: inactive | outcome [8]: inactive | outcome [17]: inactive | outcome [10]: inactive | outcome [16]: inactive | outcome [11]: inactive | outcome [12]: inactive | outcome [13]: inactive

c1ccc(-c2nc3ccccc3[nH]2)cc1
outcome [1]: inactive | outcome [2]: inactive | outcome [3]: inactive | outcome [4]: inactive | outcome [5]: inactive | outcome [6]: inactive | outcome [7]: inactive | outcome [8]: inactive | outcome [9]: inactive | AC50 [17]: 27.4 µM (active) | outcome [16]: inactive | outcome [11]: inactive | outcome [12]: inactive | outcome [13]: inactive | outcome [14]: inactive

CC=C(C)C(C)=O
outcome [1]: inactive | outcome [2]: inactive | outcome [3]: inactive | outcome [4]: inactive | outcome [5]: inactive | outcome [6]: inactive | outcome [7]: inactive | outcome [8]: inactive | outcome [9]: inactive | outcome [15]: inactive | AC50 [17]: 8.49 µM (active) | outcome [10]: inactive | outcome [11]: inactive | outcome [12]: inactive | outcome [13]: inactive | outcome [14]: inactive
